Assay results: PubChem BioAssay (NCI)
This is part of a sample that, as a whole, favours compounds with a hit. Of some 83,000 tested, about 20% had one in any assay.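 Negative percent growth values reflect cell death: -40 means 40% of the cells present at the start died, and -100 means all died.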 Calls of active or inactive are those of the source. How the source made its calls: active means growth percent below 10; inactive means the rest.

system: DU-145 prostate; experiment: NCI-60 one-dose screen, 48 h (100 = growth as untreated, 0 = no growth, -100 = all killed); settings: 10 µM unless noted

SMILES | growth
C[C@]12CC[C@@H]3c4cc(O)c(O)cc4CC[C@H]3[C@@H]1CC[C@@H]2O | 39.1% (inactive)
CCCOC(=O)C1(O)CCCC1 | 123% (inactive)
COC1=CC(c2ccc[nH]2)=N/C1=C\c1[nH]c(C)c(C(=O)CCCCC(=O)NCc2ccccc2)c1C | 17% (inactive)
O=C(NNC(=S)Nc1ccccc1)c1ccccn1 | 42.9% (inactive)
COc1cc(NC(=O)CCl)ccc(=O)c1 | 83.5% (inactive)
COc1ccc(S(=O)(=O)N2CCN(c3cc4c(cc3F)c(=O)c(C(=O)O)cn4C3CC3)CC2)c(OC)c1 | 98.3% (inactive)
COc1ccc(Cn2cc(COc3cc(/C=C/C(=O)c4cc(OC)c(OC)c(OC)c4)ccc3OC)nn2)cc1 | 88.5% (inactive)
COc1cc(C(=O)OCCCCCCCCCCC[P+](c2ccccc2)(c2ccccc2)c2ccccc2)ccc1O | 10.6% (inactive)
CC(C(=O)n1cc(-c2ccccc2)c(-c2ccccc2)c1)c1ccccc1 (stereo not given) | 113% (inactive)
C=CCOc1cccc(/C=C/C(=O)c2sc(Nc3cccnc3)nc2C)c1 | 38.4% (inactive)
O=C(CCCn1c(=O)c2sc3ccccc3c2n2nnc(-c3ccccc3)c12)NCCc1cnc[nH]1 | -68.8% (active)
CCC1CCc2nc3sc(C(=O)Nc4cccc(C)c4)c(N)c3cc2C1 (stereo not given) | 78.3% (inactive)
Cc1cccc(NC(=O)c2sc3nc4c(cc3c2N)CCCC4)c1 | 45.6% (inactive)
COc1ccc(-c2cn[nH]c2-c2cc(OC)c3c(c2)OCCO3)cc1 | 9.03% (active)
CC(C)C[C@H](NC(=O)Cn1ccc(NCc2ccccc2)cc1=O)B(O)O | 36.6% (inactive)
